Compounds without any hit were thinned out: in the full panel of roughly 79,000, 15% have a hit. Calls of active or inactive are those of the source. Rule as the data show it: active = growth inhibition above about 70%; inactive = the rest. Where a SMILES comes first, the peptide text is derived from it. [ ]: non-standard residue; d: D form. The star is where a group is joined. mTyr = N[CH](Cc1cccc(O)c1)C(=O)O; Cbz = O=C(OCc1ccccc1)*; OBn = c1ccc(CO*)cc1

The nature of this assay: NCI Yeast Anticancer Drug Screen. Data for the rad50 strain (AID 155).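 Also: 0% = growth of vehicle-only cultures of the same strain.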 The note with it: S. cerevisiae rad50 strain growth inhibition; at 5.0 µM (retest, dose inferred, filed as 0.5); active compounds read high. An outline of the steps: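 A DNA repair-deficient yeast mutant serves as the test organism; compound-induced growth inhibition is calculated against vehicle-treated cells.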
For `CC12CCC(c3sc(N)c(C#N)c31)C2(C)C` (stereo not given), the growth inhibition is -14% (inactive).
For the compound `O=C1/C(=C/c2cccc(F)c2)CCCc2ccccc21`, the growth inhibition was 3% (inactive).
The result for `CC(=O)N[C@H]1CC[C@H]2[C@@H]3CCC4=CC(=O)CC[C@]4(C)[C@H]3CC[C@]12C` reads 5% (inactive).
Consider `C/C(=N/O)c1ccc2c(c1)C(=NO)c1cc(/C(C)=N/O)ccc1-2`, for which the growth inhibition is 19% (inactive).
Next, `Cc1cccc(N2C(c3ccccc3)c3ccc(C)cc3NS2=O)c1` (stereo not given): 2% (inactive); `[Pt].c1ccc(P(CCP(CCP(c2ccccc2)c2ccccc2)CCP(c2ccccc2)c2ccccc2)c2ccccc2)cc1`: 6% (inactive).
The result for `Cc1cc(I)ccc1NC(=S)Nc1ccccc1F` reads -3% (inactive).
Next, `FC(F)(F)c1ccccc1NC(=S)SCc1ccc(Cl)cc1`: 3% (inactive); `COC(=O)C1(C)CC2C(C)(CCC3(C)C4=CC=C5C(=CC(=O)C(O)=C5C)C4(C)CCC23C)CC1O` (stereo not given): 44% (inactive).
For `CC1CCC(=NNC(N)=O)CC1` (stereo not given), the growth inhibition was -1% (inactive).
Next, `CCOC(=O)C(NS(=O)(=O)c1ccccc1)(C(F)(F)F)P(=O)(OCC(C)C)OCC(C)C` (stereo not given): 4% (inactive).
Next, `O=[N+]([O-])c1ccc(/C=N/NC2=CS(=O)(=O)C=C2)cc1`: 0% (inactive); `CC(C)c1ccc2c(c1)CCC1C(C)(CNC(=O)S)CCCC21C.[Zn+2]` (stereo not given): 9% (inactive); `Cc1ccc(N=Nc2sc(N)nc2C)cc1C`: -154% (inactive).
Next, `CC(C)(C)C1CCC2c3c([nH]c4ccccc34)C3C(=O)N(c4ccc(C(=O)O)cc4)C(=O)C3C2C1` (stereo not given): 98% (active).
As to `O=C(CBr)Nc1ccc(Cc2ccc(NC(=O)CBr)cc2)cc1`, the growth inhibition is 11% (inactive).
As for `O=c1[nH]c2c([N+](=O)[O-])cc(Cl)cc2nc1/C=C(\O)c1ccc(Cl)cc1`, the growth inhibition was -16% (inactive).
The result for `CCOC(=O)C1=C(N)N(S(=O)(=O)c2ccc(C)cc2)CCC(C(=O)OC)=C1` reads 3% (inactive); that for `CC(C)=CC(=O)OC(CCCc1ccccc1)c1ccc2c(c1)OCO2` (stereo not given), 5% (inactive); that for `OCCN(CCO)c1cc(/C=C/c2ccnc3ccccc23)nc2ccccc12`, 7% (inactive).
On to `CCCCCCCCCCCC(=O)OCC1CO1` (stereo not given), for which the growth inhibition is -6% (inactive).
Next, `CCCCCCCCCCCCCCCCCC1=NCCN1`: 6% (inactive).
Next, `CC(=O)OCC1OC(OC2C=C(O[Si](C)(C)C)C[C@H]3C(=O)C=CC(=O)[C@@H]23)C(OC(C)=O)C(OC(C)=O)C1OC(C)=O` (stereo not given in full): 6% (inactive).
Next, `C[C@]12CC[C@H]3[C@@H](CCC4=CC(=O)CC[C@@]43C)[C@@H]1CC[C@@H]2C(=O)C=O`: 19% (inactive); `CCCCCC(O)C(C)CO` (stereo not given): 1% (inactive).
Turning to `CC(=O)Oc1ccc(-c2ccccc2)cc1Br`, the growth inhibition was 8% (inactive).
The result for `COC(=O)C(Cc1cccc(O)c1)NC(=O)C(CC(=O)OCc1ccccc1)NC(=O)OCc1ccccc1` (stereo not given) (Cbz-Asp(OBn)-[mTyr]-OMe; configuration not given here) reads -12% (inactive); that for `CCC(CO)Nc1nc2cc(Br)ccc2c2ccc(Br)cc12` (stereo not given), 36% (inactive); that for `Cc1cc(Br)ccc1NC(=O)/C=C/C(=O)O`, -23% (inactive).
Next, `CCO/C=C1N=C(/C=C/c2ccccc2Cl)OC/1=O`: -6% (inactive); `O=S(=O)(Nc1ccccc1C(F)(F)F)c1ccc(F)cc1`: -23% (inactive).
As to `N#CSCC(=O)c1ccc2ccccc2c1`, the growth inhibition is 67% (inactive).
As to `O=[N+]([O-])/C(Cl)=C(\Nc1ccccc1)C(Cl)=C(Cl)Cl`, the growth inhibition was 55% (inactive).
For `C/C(=N/NC(=O)c1ccccc1S(N)(=O)=O)C(CN1CCCCC1)C(C1=C(O)C2C=CC=CC2OC1=O)c1ccccc1` (stereo not given), the growth inhibition is 41% (inactive).
The result for `N#Cc1c([N+](=O)[O-])cc(C(F)(F)F)cc1[N+](=O)[O-]` reads 92% (active).
Next, `CCCCCCCCCCCCO`: 10% (inactive).
The result for `S=C(N/N=C/c1ccccn1)N1CC2CCC(CC2)C1` reads 99% (active); that for `ClC1(c2ccccc2)c2ccccc2-c2ccccc21`, -26% (inactive); that for `Cc1ccc(SCC#CC#CCS(=O)c2ccc(C)cc2)cc1` (stereo not given), 100% (active).
With `CCCCCCCOc1ccc(C=O)cc1OC`, the growth inhibition was 0% (inactive).

These data come from PubChem BioAssay (NCI).
